# Source: paper PMC6212790, “How bacterial xenogeneic silencer rok distinguishes foreign from self DNA in its resident genome”
# Whole data set: some 33,000 sequences, median “e-score” near -0.037, cut for the highest 2% near 0.34. This is one part of a sample in which the highest values are shown more often than they occur.
# Biological target: T1, GST-Rok (full length) (Bacillus subtilis subsp. subtilis str. …, UniProt O34857 1-191)
# T1 sequence: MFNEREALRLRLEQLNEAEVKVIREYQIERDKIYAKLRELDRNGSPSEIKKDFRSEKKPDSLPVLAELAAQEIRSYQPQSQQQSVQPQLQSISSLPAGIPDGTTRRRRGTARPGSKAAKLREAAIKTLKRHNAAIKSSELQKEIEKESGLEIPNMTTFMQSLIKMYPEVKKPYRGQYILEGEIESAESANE
# Assay: protein binding microarray; Rok is a gene silencer of Bacillus subtilis; high values mean tight binding
# Conditions: protein: recombinant; tags: GST (pTH5325, pDEST15-Magic modified); dsDNA, one strand shown
# In short: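 Every oligonucleotide joins a 25-mer constant primer to a 35-mer variable part drawn from a de Bruijn sequence of order 10, so each non-palindromic 8-mer appears at least 32 times and each palindromic 8-mer 16 times. The preference for every 8-mer is reported as a unitless, rank-based enrichment score (E-score). This score spans 0.5 for the most favored 8-mer to −0.5 for the most disfavored.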
row,Sequence,binding signal [E-score]
1,AGTTGTGC,0.157
2,CTACTACC,0.303
3,ACATCAAG,0.00272
4,ACTATTAC,0.407
5,GTAATTTA,0.355
6,CGTCACAA,-0.0647
7,CACGTATG,0.0605
8,AACGGCTG,0.0377
9,AAGGATCA,-0.129
10,GTAGCTAA,0.373
11,CTAGTTAC,0.418
12,ACATATGG,0.168
13,CATATGGA,-0.0847
14,CCGCGGCG,-0.19
15,ACTATATG,0.267
16,TAATTCCA,0.213
17,CTTCCTTA,-0.172
18,GATCTATA,0.307
19,CGTAGAAA,0.359
20,GCATGGGC,-0.196
21,AAGTAGAG,0.104
22,CTACTTTA,0.31
23,AAATCTAG,0.35
24,CGGGTACA,0.154
25,AAATGTAT,0.281

row,Sequence,binding signal [E-score]
1,AAAATGTA,0.287
2,AGATAAGG,0.0533
3,CTAGTAGC,0.251
4,TTCCCCAA,-0.0604
5,GTAATACA,0.247
6,ATACTACC,0.36
7,GGGTAGCA,-0.00107
8,CCTACTAC,0.258
9,TAGTAATA,0.408
10,GAATATTA,0.0406
11,ATACCGAC,0.0836
12,GTTTTATA,0.141
13,CCAGTTTC,-0.0817
14,AATATAGT,0.359
15,GAATCTCC,0.00693
16,TGTATTAA,0.241
17,CTATATTC,0.353
18,AGTACTTG,0.297
19,AAGCTAGC,0.137
20,GCGCGGTA,0.073
21,GAAATAAA,0.221
22,AGTAATAT,0.402
23,AATATTCG,0.255
24,GACGATGA,-0.103
25,TGCATTAA,0.25

row,Sequence,binding signal [E-score]
1,ATCTCTAG,-0.00242
2,AGGACTAC,-0.0384
3,AGTACGCA,0.194
4,CGTAGTCC,-0.0635
5,CTATGTTA,0.285
6,ACATCATC,-0.0524
7,GCAGTATA,0.275
8,CTAAGCCA,0.0287
9,CATCTTAG,0.118
10,GGGAAATA,0.127
11,ATTATCTG,0.284
12,GACATACA,0.0575
13,AAAAACTT,-0.0545
14,AATAGATG,0.261
15,CACAAACA,0.0611
16,ATTATTAA,0.0696
17,CGGCATGA,-0.101
18,GTACATTA,0.262
19,GAAGAAAA,-0.0942
20,ATCCCAAA,0.0535
21,ATGCAAAA,0.086
22,GAAGGTTA,-0.0133
23,GATACTAA,0.307
24,ACTATATC,0.331
25,CCTTAATC,-0.174

row,Sequence,binding signal [E-score]
1,AATATTGT,0.34
2,CAAATACC,0.126
3,AACTTCGG,-0.044
4,ATAGATTC,0.374
5,ATACCGAT,0.342
6,ACTAGACA,0.054
7,TATTGCAA,0.253
8,GAATTCCA,0.0902
9,AGTTTGTA,0.391
10,AAGGAGTC,-0.107
11,CGTACAAA,0.194
12,CCAGACGG,-0.108
13,CTGCTATA,0.0937
14,TCTATAAA,0.186
15,ACGCAGAG,-0.119
16,CCCATTGA,-0.11
17,CATATATA,0.38
18,AACATATA,0.257
19,ATGAGGGC,-0.183
20,CCTGTAGA,0.0279
21,GAGCGAGA,-0.17
22,AAGTCGCC,-0.0852
23,GACGTATA,0.212
24,ATAACTAT,0.407
25,CAACCGGC,-0.0977

row,Sequence,binding signal [E-score]
1,CGCAAGCC,-0.112
2,TTATATAA,0.399
3,ACAGTACG,0.142
4,ATTAAGAA,0.154
5,TTATTAAA,0.168
6,AAACTATA,0.396
7,ATGTACCC,0.0665
8,AACTATTG,0.378
9,AGTAGCTA,0.386
10,CTTACTAC,0.169
11,GAAGCAAC,0.0226
12,AGCGGTAT,0.321
13,CGTAATAA,0.27
14,GGAAACGA,-0.156
15,GGGAATGA,-0.0881
16,ACAAATAA,0.333
17,CATATATC,0.25
18,AATGTACG,0.192
19,TATCGATA,0.376
20,ATGTAGTA,0.403
21,TTGGTAAA,0.217
22,AATAGATC,0.14
23,GGATCTTA,0.0165
24,ACTACTCT,0.184
25,AGCCCGTG,-0.00226

row,Sequence,binding signal [E-score]
1,CGTAAATA,0.343
2,GGTAGACA,0.0655
3,CCAATGGG,-0.118
4,TCGAGAAA,0.135
5,GGTAGTTA,0.413
6,CTCACAGA,-0.131
7,ATAATTTC,0.351
8,AGATATCC,-0.0591
9,CAGCTACA,0.0906
10,CATAAAGA,0.0223
11,TCCCCAAA,-0.169
12,AAAGACAA,0.02
13,GTATACCA,0.311
14,ACCATGTG,-0.159
15,CGCCTTCA,0.0118
16,CATTATAA,0.228
17,CTAATATA,0.349
18,ACCGGACC,-0.0925
19,CGTAAGGC,-0.174
20,CAAAATAC,0.351
21,GTAGTAGA,0.33
22,ATTATAGA,0.353
23,ATTACTGG,-0.0684
24,ATAGAAAA,0.324
25,AGTATTTA,0.344

row,Sequence,binding signal [E-score]
1,AATATACA,0.388
2,ACACTAAA,0.174
3,CGAGCCAC,-0.119
4,AGGCAACG,-0.102
5,GATTGTAC,0.317
6,AATATAAA,0.266
7,CAACTATA,0.307
8,AAGTAGAC,0.00429
9,CGTATATC,0.196
10,AATTCTAT,0.31
11,AAATATGT,0.338
12,ATGAGATC,0.0598
13,AACTAGGC,0.118
14,AGTACAAA,0.343
15,CGCAATAA,0.185
16,GAGTGAAA,-0.103
17,CAGATTAG,0.083
18,AAAACTGT,-0.0241
19,ACTAAATA,0.3
20,TGCTAGAA,0.387
21,CCTAGTAG,0.233
22,AGTCATAC,0.018
23,CTACCATA,0.328
24,AACTTCAT,0.0811
25,AAGTTCAT,0.147

row,Sequence,binding signal [E-score]
1,GATTATAC,0.217
2,CAAGTATA,0.204
3,ACTACAAG,0.22
4,CATTCTAA,0.0993
5,CTAGATAC,0.22
6,GAGTTTCA,-0.16
7,GGAATCTA,0.363
8,GCATATTA,0.242
9,AGTGAAGA,-0.00169
10,AGCCCAAC,-0.175
11,ATTAAGTA,0.347
12,AATTTACA,0.305
13,AAGTACAG,0.272
14,GATAGTAC,0.18
15,CTCTATTA,0.0982
16,ATGTTGTA,0.223
17,AACAGTAG,0.354
18,ACACTACA,0.276
19,AATACATA,0.373
20,ACTAAATC,0.343
21,AACTAATG,0.339
22,AGTAATTA,0.381
23,AACTTTGA,-0.0517
24,GATTCTAA,0.134
25,AAATACAC,0.216

row,Sequence,binding signal [E-score]
1,ATTGTTTC,0.228
2,AATGTAGT,0.363
3,CAATTACA,0.189
4,AGACCGTC,-0.193
5,GTAAGCAA,0.0243
6,CCGTTTTA,0.0815
7,TAGCTATA,0.346
8,AAACATAG,0.247
9,GGTAGCAA,0.241
10,AAGTCTGG,-0.0136
11,ACAAATTA,0.338
12,TGTTGTAA,0.142
13,ATAGTAGC,0.315
14,ATAACATA,0.365
15,CTAGTTGC,0.281
16,CCTGGCGA,-0.199
17,ATCTAGCC,0.178
18,GCAGACGC,-0.181
19,GTATATAC,0.432
